In all, about 140,000 sequences were measured (“enrichment ratio after two sorts for PhoP signalling”: median about 0, highest 2% from about 11 on). The sample holds the highest values, similar sequences and a random draw of the others, so the mix is not that of the screen.
B1: PhoQ; a variant is named by its letters at X, in order, P23837 (parent)
chain: MKKLLRLFFPLSLRVRFLLATAAVVLVLSLAYGMVALIGYSVSFDKTTFRLLRGESNLFYTLAKWENNKLHVELPENIDKQSPTMTLIYDENGQLLWAQRDVPWLMKMIQPDWLKSNGFHEIEADVNDTSLLLSGDHSIQQQLQEVREDDDDAEMTHSVAVNVYPATSRMPKLTIVVVDTIPVELKSSYMVWSWFIYVLSANLLLVIPLLWVAAWWSLRPIEALAKEVRELEEHNRELLNPATTRELTSLVRNLNRLLKSERERYDKYRTTLTDLTHSLKTPLXXLQXXLRSLRSEKMSVSDAEPVMLEQISRISQQIGYYLHRASMRGGTLLSRELHPVAPLLDNLTSALNKVYQRKGVNISLDISPEISFVGEQNDFVEVMGNVLDNACKYCLEFVEISARQTDEHLYIVVEDDGPGIPLSKREVIFDRGQRVDTLRPGQGVGLAVAREITEQYEGKIVAGESMLGGARMEVIFGRQHSAPKDE

Variants of: B1
Experiment: enrichment ratio after two sorts for PhoP signalling (ratio (wild type AVST 3.29)); higher = more functional
Conditions: with PhoP (E. coli)
For PRSD, the enrichment ratio was ≤ 0.25. SGLQ gave an enrichment ratio of 16.6. LTLQ gave an enrichment ratio of 2.15. RGLQ was tested, and the enrichment ratio was ≤ 0.25. For KDLQ, the enrichment ratio was ≤ 0.25. SGLR was tested, and the enrichment ratio was ≤ 0.25. Variant TDLQ has an enrichment ratio of 18.8. HQEY was tested, and the enrichment ratio was ≤ 0.25. For FHKA, the enrichment ratio was ≤ 0.25. RKDF was tested, and the enrichment ratio was ≤ 0.25. In the case of TFCG, the enrichment ratio is reported as 5.19. Work on GSLI yielded an enrichment ratio of 15.5. For GSDK, the enrichment ratio was ≤ 0.25. In the case of GSLA, the enrichment ratio is reported as 6.7. Variant GSLS has an enrichment ratio of 11.8. GSLT gave an enrichment ratio of 9.31. GSDN was tested, and the enrichment ratio was ≤ 0.25. With AIWD the enrichment ratio was ≤ 0.25. For LESL, the enrichment ratio was ≤ 0.25. MELM gave an enrichment ratio of 17.7. With QELM the enrichment ratio was ≤ 0.25. MKLM gave an enrichment ratio of 7.36. TELM showed an enrichment ratio of 13.8. With MFLM the enrichment ratio was ≤ 0.25. With NELM the enrichment ratio was ≤ 0.25. RAGW was tested, and the enrichment ratio was ≤ 0.25. SSNF gave an enrichment ratio of 1.62. Work on MSMV yielded an enrichment ratio of 12.7. With MSMS the enrichment ratio was ≤ 0.25. MSLV gave an enrichment ratio of 14.7. In the case of MSMI, the enrichment ratio is reported as 23.5. MSML gave an enrichment ratio of 14.3. For MSWV, the enrichment ratio was 10.2. Work on MSMG yielded an enrichment ratio of 2.86. MSLS was tested, and the enrichment ratio was 5.72. MSNL was tested, and the enrichment ratio was ≤ 0.25. In the case of MSMD, the enrichment ratio is reported as ≤ 0.25. With MSHK the enrichment ratio was ≤ 0.25. In the case of DWAP, the enrichment ratio is reported as ≤ 0.25. DRKM was tested, and the enrichment ratio was ≤ 0.25. HNAE was tested, and the enrichment ratio was ≤ 0.25. LMAI was tested, and the enrichment ratio was ≤ 0.25. In the case of EHKQ, the enrichment ratio is reported as ≤ 0.25. With REPP the enrichment ratio was ≤ 0.25. MSLE was tested, and the enrichment ratio was 3.24. For MLWQ, the enrichment ratio was ≤ 0.25. MSWQ showed an enrichment ratio of 14.5. Variant QSWQ has an enrichment ratio of 33.6. With KSWQ the enrichment ratio was ≤ 0.25. QIWQ was tested, and the enrichment ratio was 34.4. In the case of WIWQ, the enrichment ratio is reported as ≤ 0.25. QDWQ was tested, and the enrichment ratio was ≤ 0.25. TGWQ was tested, and the enrichment ratio was 22.6. In the case of QFWQ, the enrichment ratio is reported as ≤ 0.25. For MCWQ, the enrichment ratio was ≤ 0.25. For RTWQ, the enrichment ratio was ≤ 0.25. MFWQ was tested, and the enrichment ratio was ≤ 0.25. SRES was tested, and the enrichment ratio was ≤ 0.25. With PTVM the enrichment ratio was ≤ 0.25. With GKLF the enrichment ratio was ≤ 0.25. IMPS was tested, and the enrichment ratio was ≤ 0.25. With KGLY the enrichment ratio was ≤ 0.25. For FVII, the enrichment ratio was ≤ 0.25. In the case of VELP, the enrichment ratio is reported as ≤ 0.25. In the case of RMVC, the enrichment ratio is reported as ≤ 0.25. For DREF, the enrichment ratio was ≤ 0.25. With PGRT the enrichment ratio was ≤ 0.25. Variant MIWQ has an enrichment ratio of 24.2. With QLWQ the enrichment ratio was 11.9. MMWQ was tested, and the enrichment ratio was ≤ 0.25. In the case of MGWQ, the enrichment ratio is reported as 24.5. In the case of MRWQ, the enrichment ratio is reported as ≤ 0.25. With TPWQ the enrichment ratio was ≤ 0.25. For MGGG, the enrichment ratio was ≤ 0.25. For NVWQ, the enrichment ratio was ≤ 0.25. For MHWQ, the enrichment ratio was ≤ 0.25. With REHV the enrichment ratio was ≤ 0.25. For INFD, the enrichment ratio was ≤ 0.25. HGVS was tested, and the enrichment ratio was ≤ 0.25. For ASCQ, the enrichment ratio was 4.02. ASCP was tested, and the enrichment ratio was ≤ 0.25. Variant ASIV has an enrichment ratio of 11.4. ASCV showed an enrichment ratio of 18.9. ASQV showed an enrichment ratio of 1.45. ASIE was tested, and the enrichment ratio was 0.421. ASTW was tested, and the enrichment ratio was ≤ 0.25. For ASCA, the enrichment ratio was 13.5. For ASNM, the enrichment ratio was 5.71. Work on ASIS yielded an enrichment ratio of 7.49. ASCK showed an enrichment ratio of 22.8. With KSCK the enrichment ratio was ≤ 0.25. DLCQ was tested, and the enrichment ratio was ≤ 0.25. With APTW the enrichment ratio was ≤ 0.25. With NWDH the enrichment ratio was ≤ 0.25. Variant QMYQ has an enrichment ratio of 7.96. With QHMS the enrichment ratio was ≤ 0.25. ASFG showed an enrichment ratio of 1.66. ASGG showed an enrichment ratio of 4.75. ASCG gave an enrichment ratio of 18.9. Variant ANTV has an enrichment ratio of 16.3. For AHTV, the enrichment ratio was ≤ 0.25. Variant AITV has an enrichment ratio of 6.12. ATIN showed an enrichment ratio of 11.9. In the case of YTIN, the enrichment ratio is reported as ≤ 0.25. With ASTV the enrichment ratio was 12.1. In the case of ASDV, the enrichment ratio is reported as ≤ 0.25. With VRTV the enrichment ratio was ≤ 0.25. For ADIN, the enrichment ratio was ≤ 0.25. HSQP was tested, and the enrichment ratio was ≤ 0.25. With RWHM the enrichment ratio was ≤ 0.25. HETV gave an enrichment ratio of 4.78. RMYW was tested, and the enrichment ratio was ≤ 0.25. EHNH was tested, and the enrichment ratio was ≤ 0.25. In the case of VGEA, the enrichment ratio is reported as ≤ 0.25. SAAE was tested, and the enrichment ratio was ≤ 0.25. With RITI the enrichment ratio was ≤ 0.25. In the case of GKRA, the enrichment ratio is reported as ≤ 0.25. In the case of ASIM, the enrichment ratio is reported as 14.6. With TSIA the enrichment ratio was 2.99. For ASNK, the enrichment ratio was ≤ 0.25. ASIA showed an enrichment ratio of 13.9. ASVN showed an enrichment ratio of 7.54. In the case of KSIN, the enrichment ratio is reported as ≤ 0.25. ASIN was tested, and the enrichment ratio was 12. VRCM was tested, and the enrichment ratio was ≤ 0.25. Work on ASCM yielded an enrichment ratio of 11.6. Work on ASIR yielded an enrichment ratio of 0.563. With KSIA the enrichment ratio was ≤ 0.25. PHTE was tested, and the enrichment ratio was ≤ 0.25. For IMWY, the enrichment ratio was ≤ 0.25. With TLSA the enrichment ratio was 7.98. With KLEH the enrichment ratio was ≤ 0.25. In the case of ISEL, the enrichment ratio is reported as ≤ 0.25. In the case of VMQA, the enrichment ratio is reported as ≤ 0.25. GMPK was tested, and the enrichment ratio was ≤ 0.25. AMTV gave an enrichment ratio of 9.95. Work on ASIC yielded an enrichment ratio of 12.1. AWTV was tested, and the enrichment ratio was ≤ 0.25. ASAE was tested, and the enrichment ratio was 5.56. With AVTV the enrichment ratio was 12.1. MNTV gave an enrichment ratio of 12.2. For TNTV, the enrichment ratio was 10.2. ASAV gave an enrichment ratio of 11.5. MLTV was tested, and the enrichment ratio was ≤ 0.25. With ASTC the enrichment ratio was 5.39. With ASRC the enrichment ratio was ≤ 0.25. With ASWV the enrichment ratio was ≤ 0.25. DPKY was tested, and the enrichment ratio was ≤ 0.25. For MCMW, the enrichment ratio was ≤ 0.25. With PTRL the enrichment ratio was ≤ 0.25. In the case of ETSM, the enrichment ratio is reported as ≤ 0.25. For LHSW, the enrichment ratio was ≤ 0.25. ASCS gave an enrichment ratio of 4.46. For ASWN, the enrichment ratio was ≤ 0.25. VRCC was tested, and the enrichment ratio was ≤ 0.25. With ASFH the enrichment ratio was ≤ 0.25. Work on ASWL yielded an enrichment ratio of 5.05. In the case of ASII, the enrichment ratio is reported as 12.7. Work on ASCC yielded an enrichment ratio of 18.2. With ASCI the enrichment ratio was 19.9. Work on ASCE yielded an enrichment ratio of 4.22. ASIL showed an enrichment ratio of 19.5. Work on ASIT yielded an enrichment ratio of 9.21. ASIQ showed an enrichment ratio of 5.62. For DFLG, the enrichment ratio was ≤ 0.25. In the case of RMGP, the enrichment ratio is reported as ≤ 0.25. For MITD, the enrichment ratio was ≤ 0.25. With PINH the enrichment ratio was ≤ 0.25. In the case of EKTC, the enrichment ratio is reported as ≤ 0.25. QEPD was tested, and the enrichment ratio was ≤ 0.25. With ERFK the enrichment ratio was ≤ 0.25. LKWG was tested, and the enrichment ratio was ≤ 0.25. With TNVF the enrichment ratio was ≤ 0.25. Variant ASCL has an enrichment ratio of 20.8. Work on ASPL yielded an enrichment ratio of 1.12. For TARQ, the enrichment ratio was ≤ 0.25. With HHQY the enrichment ratio was ≤ 0.25. For KSST, the enrichment ratio was ≤ 0.25. In the case of TSST, the enrichment ratio is reported as 15. For NSST, the enrichment ratio was ≤ 0.25. With SSST the enrichment ratio was 12.7. SLST showed an enrichment ratio of 2.81. With SPST the enrichment ratio was ≤ 0.25. With QMYK the enrichment ratio was ≤ 0.25. For QIPN, the enrichment ratio was ≤ 0.25. FCES was tested, and the enrichment ratio was ≤ 0.25. VVSR was tested, and the enrichment ratio was ≤ 0.25. In the case of QEYV, the enrichment ratio is reported as ≤ 0.25. Variant FSAV has an enrichment ratio of 0.409. NAWV was tested, and the enrichment ratio was ≤ 0.25. QSYV gave an enrichment ratio of 14.9. For QAWV, the enrichment ratio was 20.2. In the case of QGWV, the enrichment ratio is reported as 18.5. FFWV was tested, and the enrichment ratio was ≤ 0.25. With KSYV the enrichment ratio was ≤ 0.25. QSAE was tested, and the enrichment ratio was ≤ 0.25. In the case of FSWV, the enrichment ratio is reported as ≤ 0.25. Variant QSAV has an enrichment ratio of 12.1. With KAWV the enrichment ratio was ≤ 0.25.
